Several values for one entry are separate records, joined by “and”; a condition that tells them apart may be missing. Equal entries are not always repeated. Inconclusive results are not listed. Activity calls are given as the source filed them. Calls come from the whole dose curve; as a rule, active = well fitted inhibition curve with a large enough effect; inconclusive = small, poorly fitted or top-dose-only effect; inactive = flat fitted curve, though single readings scatter.
How the values were obtained:
CRL-7250 = normal cell line; experiment: Cytotoxic Profiling of Annotated Libraries Using Quantitative High-Throughput Screening (AID 1296008); settings: Five cell lines viability, CellTiter-Glo ATP luminescence, 48-72 h; max response: stronger effect = lower value; note: potency is the fitted concentration of half-maximal effect; for max response: % is set by controls: 0 for no effect and ±100 for the full control effect
Procedure, shortened: (§1)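 Compounds were pin-transferred onto cells and incubated 48 or 72 hr at 37 degree Celsius, 95% humidity. CellTiter-Glo was added, plates sat 10 min at room temperature, then ATP-coupled luminescence was imaged as the viability read-out.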

HaCat [1] = experiment: as above; settings: Five cell lines viability, CellTiter-Glo ATP luminescence, 48-72 h; max response: stronger effect = lower value
Procedure, shortened: as §1

KB-3-1 = experiment: as above; settings: Five cell lines viability, CellTiter-Glo ATP luminescence, 48-72 h; max response: stronger effect = lower value
Procedure, shortened: as §1

NIH3T3 = experiment: as above; settings: Five cell lines viability, CellTiter-Glo ATP luminescence, 48-72 h; max response: stronger effect = lower value
Procedure, shortened: as §1

HACAT [2] = experiment: qHTS assay to identify novel small-molecules to repurpose for Merkel cell carcinoma treatment (AID 1296009); settings: MCC and control cell lines, CellTiter-Glo viability, 72 h; at 44.8 µM (top of the series) unless noted
Procedure, shortened: (§2)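 Cells exposed to NPC (8-point) and MIPE (11-point) compound dilutions for 72 hr at 37 degree celsius; viability read by CellTiter-Glo luminescence, normalized to no-cell and DMSO in-plate controls.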

JCK = experiment: qHTS profiling for inhibitors of Plasmodium falciparum proliferation (AID 504749);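 note: 0% = DMSO vehicle and full inhibition = artemisinin control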; settings: P. falciparum in erythrocytes, SYBR Green DNA, 72 h; series mostly up to 28.7 µM
Procedure, shortened: (§3)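 P. falciparum-infected erythrocytes (0.3% parasitemia, 2.5% hematocrit final) were exposed to compounds for 72 h at 37 C in 5% CO2, then lysed with SYBR Green buffer overnight at room temperature; parasite DNA fluorescence was normalized to artemisinin and DMSO controls.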

N140 = experiment: as above; settings: P. falciparum in erythrocytes, SYBR Green DNA, 72 h; series mostly up to 28.7 µM
Procedure, shortened: as §3

P93_24 = experiment: as above; settings: P. falciparum in erythrocytes, SYBR Green DNA, 72 h; series mostly up to 28.7 µM
Procedure, shortened: as §3

P94_40 = experiment: as above; settings: P. falciparum in erythrocytes, SYBR Green DNA, 72 h; series mostly up to 28.7 µM
Procedure, shortened: as §3

PAD = experiment: as above; settings: P. falciparum in erythrocytes, SYBR Green DNA, 72 h; series mostly up to 28.7 µM
Procedure, shortened: as §3

PC15 = experiment: as above; settings: P. falciparum in erythrocytes, SYBR Green DNA, 72 h; series mostly up to 28.7 µM
Procedure, shortened: as §3

PC49 = experiment: as above; settings: P. falciparum in erythrocytes, SYBR Green DNA, 72 h; series mostly up to 28.7 µM
Procedure, shortened: as §3

SC27B = experiment: as above; settings: P. falciparum in erythrocytes, SYBR Green DNA, 72 h; series mostly up to 28.7 µM
Procedure, shortened: as §3

TAB109 = experiment: as above; settings: P. falciparum in erythrocytes, SYBR Green DNA, 72 h; series mostly up to 28.7 µM
Procedure, shortened: as §3

TAB113 = experiment: as above; settings: P. falciparum in erythrocytes, SYBR Green DNA, 72 h; series mostly up to 28.7 µM
Procedure, shortened: as §3

TAB165 = experiment: as above; settings: P. falciparum in erythrocytes, SYBR Green DNA, 72 h; series mostly up to 28.7 µM
Procedure, shortened: as §3

W2 = experiment: as above; settings: P. falciparum in erythrocytes, SYBR Green DNA, 72 h; series mostly up to 28.7 µM
Procedure, shortened: as §3

HEK293T = experiment: qHTS assay to identify novel small-molecules to repurpose for Merkel cell carcinoma treatment (AID 1296009); settings: MCC and control cell lines, CellTiter-Glo viability, 72 h; at 44.8 µM (top of the series) unless noted
Procedure, shortened: as §2

PC26 = experiment: qHTS profiling for inhibitors of Plasmodium falciparum proliferation (AID 504749);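 note: 0% = DMSO vehicle and full inhibition = artemisinin control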; settings: P. falciparum in erythrocytes, SYBR Green DNA, 72 h; series mostly up to 28.7 µM
Procedure, shortened: as §3
Note: nearly all actives have a fitted effect of over 60% in size.

Cc1nc2c([nH]1)CCN(C(=O)c1ccc(NC(=O)c3ccccc3-c3ccccc3)cc1)c1ccccc1-2
inactive: max response (CRL-7250) 1.7% and 3.01% | max response (HaCat [1]) -0.498% | outcome (HaCat [1]) | max response (KB-3-1) 0.364% and -8.3% | max response (NIH3T3) 4.2% | outcome (NIH3T3) | outcome (HACAT [2])

C[C@H]1COC2=C1C(=O)C(=O)c1c2ccc2c1CCCC2(C)C
inactive: max response (CRL-7250) -3.27% | max response (HaCat [1]) 3.37% | max response (KB-3-1) -1.52% | outcome (NIH3T3)

CC(C)Oc1cc(Nc2nc(N[C@@H](C)c3ccc(F)cn3)ncc2Cl)[nH]n1
active: Potency (CRL-7250) 2.64 µM | Potency (KB-3-1) 10.5 µM | Potency (NIH3T3) 5.26 µM
inactive: max response (HaCat [1]) -29.2%

COc1cc(F)c(C(C)C)cc1-c1ccc(C(F)(F)F)cc1CN1C(=O)O[C@H](c2cc(C(F)(F)F)cc(C(F)(F)F)c2)[C@@H]1C
inactive: outcome (CRL-7250) | max response (HaCat [1]) 0.17% | max response (KB-3-1) -11.6% | max response (NIH3T3) 0.998%

CO[C@@H]1C(N(C)C(=O)c2ccccc2)C[C@H]2O[C@]1(C)n1c3ccccc3c3c4c(c5c6ccccc6n2c5c31)C(=O)NC4=O (stereo partly specified)
active: Potency (CRL-7250) 6.62 µM | Potency (HaCat [1]) 9.35 µM | Potency (KB-3-1) 10.5 µM

CN[C@@H](C)[C@H]1[C@H](O)C[C@@]2(C)[C@@H]3CC[C@H]4C(C)(C)[C@@H](NC)CC[C@@]45C[C@@]35CC[C@]12C
inactive: max response (CRL-7250) -4.48% and 3.02% | max response (HaCat [1]) -3.67% | outcome (HaCat [1]) | max response (KB-3-1) 4.02% | outcome (KB-3-1) | outcome (NIH3T3) | outcome (HACAT [2]) inactive [at 9.27 µM]

COc1ccnc(CS(=O)c2nc3ccc(OC(F)F)cc3[nH]2)c1OC (stereo unspecified)
inactive: outcome (JCK) | Potency (N140) | Potency (P93_24) | Potency (P94_40) | Potency (PAD) | outcome (PC15) | outcome (PC49) | Potency (SC27B) | Potency (TAB109) | Potency (TAB113) | Potency (TAB165) | Potency (W2) | max response (CRL-7250) 3.58% | max response (HaCat [1]) -12.5% | outcome (HaCat [1]) | max response (KB-3-1) -0.194% and 5.88% | max response (NIH3T3) -24% | outcome (NIH3T3) | outcome (HACAT [2]) | outcome (HEK293T)

CC(NCCc1ccc(O)cc1)C(O)c1ccc(O)cc1 (stereo unspecified)
inactive: max response (CRL-7250) -0.502% | max response (HaCat [1]) -0.381% | max response (KB-3-1) -1.97% | outcome (NIH3T3)

COc1ccc(-c2cc3nccn3c(Nc3ncccc3C(N)=O)n2)cc1OC
active: Potency (CRL-7250) 2.09 µM
inactive: max response (HaCat [1]) -23.8% | max response (KB-3-1) -9.74%

CO[C@H]1/C=C\O[C@@]2(C)Oc3c(C)c(O)c4c(O)c(c5c(nc6cc(C)ccn65)c4c3C2=O)NC(=O)C(C)=CC=C[C@H](C)[C@H](O)[C@@H](C)[C@@H](O)[C@@H](C)[C@H](OC(C)=O)[C@H]1C
inactive: max response (CRL-7250) 3.34% | max response (HaCat [1]) -2.46% | max response (KB-3-1) -2.96% | max response (NIH3T3) -4.51%

CCN1CCC(n2cc(CNc3cc(Cl)c4ncc(C#N)c(Nc5ccc(F)c(Cl)c5)c4c3)nn2)CC1
active: Potency (KB-3-1) 18.4 µM
inactive: max response (CRL-7250) -1.92% and -4.77% | max response (HaCat [1]) -29.2% and -4.6% | max response (NIH3T3) 2.53% | outcome (NIH3T3)

COc1nccc(-c2c(-c3ccc(F)cc3)ncn2C2CCNCC2)n1
inactive: max response (CRL-7250) -23.7% and 3.35% | max response (HaCat [1]) -7.28% and 1.1% | max response (KB-3-1) -17.7% | outcome (KB-3-1) | max response (NIH3T3) -16.2%

CN(C)CCOc1ccc(C(=C(CCCl)c2ccccc2)c2ccccc2)cc1
inactive: max response (CRL-7250) -7.14% | max response (HaCat [1]) -3.54% | max response (KB-3-1) 7.38% | outcome (NIH3T3)

CNC(=O)c1ccc2c(C(=Nc3cccc(CN(C)C)c3)c3ccccc3)c(O)[nH]c2c1
inactive: max response (CRL-7250) -0.775% and -15% | max response (HaCat [1]) 0.629% | outcome (HaCat [1]) | outcome (KB-3-1) | outcome (HACAT [2])
active: Potency (NIH3T3) 16.6 µM and 8.2 µM

C#C[C@]1(O)CC[C@H]2[C@H]3CCc4cc(OC)ccc4[C@H]3CC[C@@]21C
inactive: max response (CRL-7250) -5.04% | max response (HaCat [1]) 0.906% | max response (KB-3-1) -15.5% | max response (NIH3T3) 2.86%

CCC(=O)OCC(=O)[C@@]1(OC(=O)CC)[C@@H](C)C[C@@H]2[C@H]3CCC4=CC(=O)C=C[C@]4(C)[C@@]3(F)[C@@H](O)C[C@@]21C
inactive: max response (CRL-7250) -3.82% | max response (HaCat [1]) -0.0521% | outcome (KB-3-1) | max response (NIH3T3) 0.981%

CC(C)CN(C[C@H](O)[C@H](Cc1ccccc1)NC(=O)O[C@H]1CCOC1)S(=O)(=O)c1ccc(N)cc1
inactive: max response (CRL-7250) 0.909% | max response (HaCat [1]) -15.1% | outcome (KB-3-1) | max response (NIH3T3) 1.75%

O=C1Nc2ccc(I)cc2C1=Cc1cc(Br)c(O)c(Br)c1
inactive: outcome (CRL-7250) | max response (HaCat [1]) 4.95% | max response (KB-3-1) 8.65% | max response (NIH3T3) -9.84%

Cc1cc(C(C)Nc2ccccc2)c2nc(N3CCOCC3)cc(=O)n2c1 (stereo unspecified)
inactive: max response (CRL-7250) -10.1% | max response (HaCat [1]) -24% | outcome (KB-3-1)
active: Potency (NIH3T3) 4.61 µM

CS(=O)(=O)c1ccc(C2=C(c3ccccc3)C(=O)OC2)cc1
inactive: outcome (JCK) | Potency (N140) | Potency (P93_24) | Potency (P94_40) | Potency (PAD) | outcome (PC15) | Potency (PC26) | outcome (PC49) | Potency (SC27B) | Potency (TAB109) | Potency (TAB113) | Potency (TAB165) | Potency (W2) | max response (CRL-7250) 3.58% and 2.56% | max response (HaCat [1]) -5.92% | outcome (HaCat [1]) | max response (KB-3-1) 20.7% and -2.3% and -12.9% | max response (NIH3T3) -4.55% | outcome (NIH3T3) | outcome (HACAT [2]) | outcome (HEK293T)

From PubChem BioAssay (NCATS)
